The source of these data is PubChem BioAssay (NCI).

Test systems include HCT-15 colon; HT29 colon; SNB-75 CNS; SNB-19 CNS; U251 CNS; PC-3 prostate; SK-MEL-5 melanoma; UACC-62 melanoma; LOX IMVI melanoma; SK-MEL-28 melanoma; SK-MEL-2 melanoma; EKVX NSCLC; SN12C renal; TK-10 renal; ACHN renal; CAKI-1 renal; CCRF-CEM leukemia; MOLT-4 leukemia; A498 renal; UO-31 renal.
Assay in all cases: NCI-60 one-dose screen, 48 h (100 = growth as untreated, 0 = no growth, -100 = all killed)
Settings in all cases: 10 µM unless noted

Compounds without any hit were thinned out: in the full panel of roughly 83,000, 20% have a hit.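 For each line, cells grew in 96-well plates with the test compound present at a single concentration for 48 hours.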 A number with no mark means an inactive call. Active and inactive are the calls of the source. The calls were made as follows: active = growth percent below 10; inactive = the rest.

`COc1ccc(NC(=O)c2cc(NCc3cc(O)ccc3O)ccc2O)cc1`: the growth with HCT-15 colon was 97%; in the experiment on HT29 colon it was 89.7%; in the experiment on SNB-75 CNS, 101%; with SNB-19 CNS, 90%; with U251 CNS, 91.1%; in the experiment on PC-3 prostate it was 64.1%. Moreover, the growth was 92.6% with SK-MEL-5 melanoma; 94.6% in the experiment with UACC-62 melanoma; 94.3% with LOX IMVI melanoma; 98.5% in the experiment with SK-MEL-28 melanoma; 89.3% in the experiment on SK-MEL-2 melanoma; 100% in the experiment on EKVX NSCLC. Further, the growth in the experiment on SN12C renal is 85.8%; in the experiment on TK-10 renal, 118%; in the experiment with ACHN renal it was 97.4%; in the experiment on CAKI-1 renal it was 107%; in the experiment with CCRF-CEM leukemia it was 28.5%; with MOLT-4 leukemia it was 65.2%.

As for `N#CC(C#N)=Cc1cc2ccccc2nc1Oc1ccc(C(F)(F)F)cc1`, the growth in the experiment with HCT-15 colon was 85.1%; in the experiment with HT29 colon, 100%; in the experiment with SNB-75 CNS, 84.2%; with SNB-19 CNS it was 93.2%; in the experiment with U251 CNS, 91.2%; in the experiment on PC-3 prostate, 51.5%. The growth with SK-MEL-5 melanoma is 94.7%; in the experiment with UACC-62 melanoma it was 78.4%; in the experiment on LOX IMVI melanoma it was 76.4%; in the experiment on SK-MEL-28 melanoma, 104%; with SK-MEL-2 melanoma, 103%; in the experiment with EKVX NSCLC, 84.1%. The growth was 91.9% with SN12C renal; 114% in the experiment with TK-10 renal; 88.7% with ACHN renal; 67.7% with CAKI-1 renal; 0.288% (active) in the experiment with CCRF-CEM leukemia; 54.8% with MOLT-4 leukemia.

As for `COc1cc(NC(=O)CSc2nc3ccc(C)cc3c(=O)n2Cc2ccccc2)cc(OC)c1OC`, the growth with HCT-15 colon is 84.4%; in the experiment on HT29 colon it was 70.6%; in the experiment on SNB-75 CNS it was -5.79% (active); with SNB-19 CNS, 89.8%; in the experiment on U251 CNS, 57.6%; in the experiment with PC-3 prostate, 74.1%. The growth in the experiment with SK-MEL-5 melanoma was 39.3%; with UACC-62 melanoma, 53.2%; with LOX IMVI melanoma it was 61.7%; with SK-MEL-28 melanoma, 75.1%; in the experiment with SK-MEL-2 melanoma it was 57.2%; with EKVX NSCLC it was 84.9%. Besides, the growth in the experiment with SN12C renal was 83.5%; in the experiment on TK-10 renal, 55.4%; in the experiment with ACHN renal, 38%; in the experiment on CAKI-1 renal, 82.4%; with A498 renal, 14.1%; with CCRF-CEM leukemia, 94.1%.

Turning to `CCCN1[C@@H]2CC[C@H]1/C(=C\c1ccc(OC)c(OC)c1)C(=O)/C2=C/c1ccc(OC)c(OC)c1`, the growth was 41.6% with HCT-15 colon; 30% with HT29 colon; 61.1% with SNB-75 CNS; 56.7% in the experiment with SNB-19 CNS; 40.7% with U251 CNS; 44.3% in the experiment with PC-3 prostate. In addition, the growth in the experiment with SK-MEL-5 melanoma was 18.1%; in the experiment on UACC-62 melanoma, 32%; in the experiment with LOX IMVI melanoma, 32.5%; in the experiment with SK-MEL-28 melanoma it was 73.2%; in the experiment on SK-MEL-2 melanoma, 53.6%; in the experiment with SN12C renal, 49.9%. The growth is 33.6% in the experiment on UO-31 renal; 67.2% in the experiment with TK-10 renal; 47.3% with ACHN renal; 45.9% in the experiment with CAKI-1 renal; 23.6% in the experiment on A498 renal; 30.6% with CCRF-CEM leukemia. For the same molecule, the growth in the experiment with MOLT-4 leukemia was 29.5%.

With `COc1cc2nc(-c3ccc(Cl)cc3)cc(OCCCN3CCCC3)c2cc1OC`, the growth was 20.4% with HCT-15 colon; 23.8% with HT29 colon; 8.25% (active) in the experiment on SNB-75 CNS; 67.9% in the experiment with SNB-19 CNS; 54.4% in the experiment with U251 CNS; 41.9% in the experiment with PC-3 prostate. Moreover, the growth with SK-MEL-5 melanoma was -8.4% (active); with UACC-62 melanoma, -66.1% (active); with LOX IMVI melanoma, -32.7% (active); with SK-MEL-28 melanoma, 63.7%; with SK-MEL-2 melanoma it was 71.1%; in the experiment on EKVX NSCLC it was 65.8%. Besides, the growth is 37.9% in the experiment with SN12C renal; 101% with TK-10 renal; 35.5% in the experiment with ACHN renal; 3.85% (active) with CAKI-1 renal; 44.6% with CCRF-CEM leukemia; 40.4% in the experiment with MOLT-4 leukemia.

`COCc1cnccc1NC1CCCCCC1`: the growth in the experiment with HCT-15 colon was 107%; with HT29 colon it was 90.7%; with SNB-75 CNS, 98.1%; in the experiment with SNB-19 CNS, 104%; with U251 CNS, 103%; with PC-3 prostate it was 98.1%. Besides, the growth in the experiment on SK-MEL-5 melanoma was 101%; in the experiment on UACC-62 melanoma, 98.7%; with LOX IMVI melanoma it was 100%; in the experiment with SK-MEL-28 melanoma, 110%; with SK-MEL-2 melanoma it was 107%; with SN12C renal it was 99.4%. Also, the growth with UO-31 renal was 86.3%; in the experiment on TK-10 renal, 94.1%; in the experiment on ACHN renal, 108%; in the experiment with CAKI-1 renal, 94.4%; with A498 renal it was 84.4%; with CCRF-CEM leukemia, 101%. In the experiment on MOLT-4 leukemia, the growth was 94.4%.

As for `COc1ccc2nc(-c3ccc(-c4noc(-c5cc(OC)c(OC)c(OC)c5)n4)cc3)[nH]c2c1`, the growth with HCT-15 colon is 30.2%; in the experiment with HT29 colon, 20.2%; in the experiment on SNB-75 CNS, 35.4%; with SNB-19 CNS it was 76.8%; in the experiment with U251 CNS, 25.1%; in the experiment on PC-3 prostate it was 95.2%. The growth in the experiment on SK-MEL-5 melanoma was 45%; in the experiment with UACC-62 melanoma it was 99.8%; with LOX IMVI melanoma it was 67.5%; with SK-MEL-28 melanoma, 51.3%; in the experiment on SK-MEL-2 melanoma, 99.2%; with SN12C renal it was 80.7%. Further, the growth in the experiment on UO-31 renal was 108%; in the experiment with TK-10 renal, 102%; with ACHN renal, 97.9%; in the experiment with CAKI-1 renal, 96.5%; with A498 renal, 101%.

For the molecule `O=C(Nc1ccccc1C(=O)N/N=C(\c1ccccc1)c1ccccn1)c1ccc(F)cc1`, the growth in the experiment with HCT-15 colon was 32.5%; with HT29 colon it was 25.2%; in the experiment on SNB-75 CNS, 16.2%; in the experiment with SNB-19 CNS it was 25.5%; in the experiment on U251 CNS, 17.8%; in the experiment with PC-3 prostate it was 36.5%. For the same molecule, the growth was -7.66% (active) in the experiment with SK-MEL-5 melanoma; 1.28% (active) in the experiment with UACC-62 melanoma; 8.38% (active) in the experiment on LOX IMVI melanoma; 33.7% in the experiment on SK-MEL-28 melanoma; 37.2% with SK-MEL-2 melanoma; 16.8% with EKVX NSCLC. Moreover, the growth is 26.6% with SN12C renal; 1.98% (active) in the experiment with UO-31 renal; 49.1% in the experiment with TK-10 renal; 14.1% in the experiment on ACHN renal; 5.29% (active) in the experiment with CAKI-1 renal; 4.15% (active) with CCRF-CEM leukemia. The growth with MOLT-4 leukemia is 12.8%.
